# Compounds with a hit are over-represented: about 15% of the library has one in this group of screens.
# RORg inh = ROR gamma (mouse) transcription inhibition | P51450 | Drosophila S2 Gal4-RORgamma UAS-luciferase reporter, 20 h | Potency, µM (doses to about 53.6 µM), without a hit: top-dose activity change, negative = inhibition, most hits filed as inhibitors | 5.4% of 310,000 active | AID 2551; also: nearly all actives have a fitted effect of over 60% in size
# Target sequence (P51450 whole entry, looked up, the tested form may be a part): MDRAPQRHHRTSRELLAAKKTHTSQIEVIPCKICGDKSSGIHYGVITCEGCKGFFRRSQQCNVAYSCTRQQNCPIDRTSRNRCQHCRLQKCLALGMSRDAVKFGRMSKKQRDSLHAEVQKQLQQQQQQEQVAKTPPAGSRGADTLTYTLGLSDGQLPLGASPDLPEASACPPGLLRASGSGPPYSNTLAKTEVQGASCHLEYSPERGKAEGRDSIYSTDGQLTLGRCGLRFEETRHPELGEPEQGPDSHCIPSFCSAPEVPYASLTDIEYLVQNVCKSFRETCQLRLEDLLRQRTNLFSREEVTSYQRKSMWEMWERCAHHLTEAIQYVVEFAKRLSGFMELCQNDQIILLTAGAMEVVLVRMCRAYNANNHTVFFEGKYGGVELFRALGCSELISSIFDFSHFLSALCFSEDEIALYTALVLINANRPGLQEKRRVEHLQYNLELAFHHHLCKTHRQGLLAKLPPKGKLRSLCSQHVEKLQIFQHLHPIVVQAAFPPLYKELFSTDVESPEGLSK
#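 Luminescence from a UAS-regulated Photinus luciferase reporter in stably transfected Drosophila Schneider cells is measured; decreased signal marks ROR gamma inhibition. Fusion expression is induced by 700 uM copper sulfate for 20 hr.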
# ALOX12 inh = blocks human arachidonate 12S-lipoxygenase. purified 12hLO, xylenol orange hydroperoxide absorbance. Potency, µM (series often up to 108 µM), without a hit: top-dose activity change, negative = inhibition, actives largely listed as inhibitors. 1.1% of 580,000 active
#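 Purified human 12hLO at 150 nM in 25 mM Hepes, 0.01% Triton X-100, pH 7.0, preincubated 15 min at room temperature with compound. Reaction started with 40 uM arachidonic acid, 30 min at room temperature. Hydroperoxide measured by Fe-xylenol orange, 573/405 nm absorbance ratio.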
# DT40 TDP1 no CPT = qHTS for Inhibitors of human tyrosyl-DNA phosphodiesterase 1 (TDP1): qHTS in cells in absence of CPT; DT40 Tdp1-/- hTDP1 cells, no CPT, ATP luminescence, 48 h; Potency, µM (doses to about 46.2 µM), for inactives: at the highest dose activity change, negative = growth inhibition, usual class: inhibitors; 15% of 420,000 active; AID 686978, 2013; also: nearly all actives have a fitted effect of over 55% in size
#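 Cells were dispensed at 400 per well, compounds added by pin tool, plates incubated ≥48 hr at 37 °C, then CellTiter-Glo added for 30 min at room temperature before luminescence reading. Line: DT40 Tdp1-/- complemented with hTDP1; camptothecin omitted.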
# Gal4-VP16 FLuc = counter-screen for ROR gamma inhibitors: Gal4-VP16 reporter. Drosophila S2 Gal4-VP16 UAS-luciferase, luminescence, 20 h. Potency, µM (titrated, usually from 53.6 µM), without a hit: at the highest dose activity, negative = inhibition, actives largely listed as inhibitors. 3.5% of 310,000 active;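 also: Gal4-VP16 expression switched on by copper sulfate through the metallothionein promoter; nearly all actives have a fitted effect of over 50% in size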
# ELG1 repair inh = inhibitors of ELG1-dependent DNA repair in HEK293T cells. 2.3% of 330,000 active. Potency, µM (doses to about 46.1 µM), without a hit: top-dose activity change, negative = inhibition, usual class: inhibitors. HEK293T ELG1-luciferase reporter, luminescence, 16 h; DNA damage induced by 5-fluorouridine; also: nearly all actives have a fitted effect of over 55% in size
#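 Cells (2,000 per well) received 5-fluorouridine plus test compound or DMSO and were incubated 16 hr at 37 °C, 5% CO2. Luciferase activity was read by luminescence 30 min after ONE-Glo addition; signal suppression marked inhibition of damage-induced ELG1 function.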
# DT40 TDP1 CPT = DT40-hTDP1 cell growth loss with CPT; Potency, µM (highest dose often 46.2 µM), without a hit: top-dose activity change, negative = growth inhibition, usual class: inhibitors; chicken DT40 Tdp1-/-;hTDP1 cells + 20 nM CPT, ATP luminescence, 48 h; 12% of 420,000 active; also: nearly all actives have a fitted effect of over 55% in size
#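 Cell growth measured by CellTiter-Glo luminescence after a minimum 48 h, 37 C compound exposure with 20 nM CPT in Tdp1-knockout DT40 cells stably expressing hTDP1, seeded 400/well; qHTS titration format.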
# * hit, by the source's call; ? = inconclusive; nt = no result given; [ ] = remark or other dose. Calls follow the shape of the dose curve; as a rule, active = well fitted curve in the direction sought with a large enough effect; inconclusive = small, poorly fitted or top-dose-only effect, or another doubt; inactive = no such curve, though single readings can be large; an effect the other way counts as inactive or inconclusive. % is scaled to controls: 0 for no effect and ±100 for the full control effect; potency is read from the fitted curve at half-maximal effect.
SMILES,RORg inh,ALOX12 inh,DT40 TDP1 no CPT,Gal4-VP16 FLuc,ELG1 repair inh,DT40 TDP1 CPT
CCOC(=O)Cc1csc(N/N=C\c2ccc(N(C)C)cc2)n1,?,?,-23%,-3%,?,-15%
S=c1nc[nH]c2c1sc1nc(N3CCOCC3)c3c(c12)CCCC3,-9%,?,23µM*,5%[10 µM],10%,?
Cc1cccc(-n2nnc(C(=O)NC3CCCc4ccccc43)c2N)c1 (stereo not drawn),?,45%,18µM*,-3%,?,?
CN(Cc1ccc(Cl)c(Cl)c1)C(C(=O)NCc1ccccc1)c1ccco1 (stereo not drawn),nt,-13%,?,nt,nt,?
CN1CC2(CCN(C(=O)C3CCCC3)CC2)CC1C(=O)N1CCOCC1 (stereo not drawn),nt,39%,nt,nt,nt,nt
CCOC(=O)Cn1c(=NC(=O)c2cc(-c3cccs3)nc3ccccc23)sc2cc(S(N)(=O)=O)ccc21,16µM*,-46%,16µM*,11µM*,?,23µM*
CCc1ccc(S(=O)(=O)NC(=S)Nc2ccccc2)cc1,5%,45µM*,?,-2%,8%,?
CCOc1ccc(C(C)=O)cc1CSc1nnc(-c2cccs2)n1CC1CCCO1 (stereo not drawn),12%,13%,18µM*,4%,-10%,?
O=C(CSc1n[nH]c(=O)n1C1CC1)Nc1ccccc1,-19%,-33%,0%,-5%,19%,-13%
CC(C)CC(=O)C(C#N)C(=O)Nc1ccccc1Cl (stereo not drawn),nt,5%,nt,nt,nt,nt
CCCn1c(N)c(C(=O)CSc2nnc(Cc3cccs3)n2C2CC2)c(=O)n(C)c1=O,nt,402%,?,nt,11µM*,?
CN(Cc1ccccc1C(F)(F)F)S(=O)(=O)c1cccc(C(F)(F)F)c1,nt,8%,nt,nt,nt,nt
COc1ccc(OC)c(/C=C/C(=O)OCC(=O)N2CCCC2)c1,nt,-9%,-4%,nt,1%,-1%
O=C(Cn1ccc2ccccc2c1=O)NCCC(=O)N1CCN(c2cccc(Cl)c2)CC1,?,-1%,?,-12%,?,15µM*
Cc1nnc2c(-c3ccccc3)nc3ccccc3n12,6%,6%,?,3%,?,-6%
Cc1nc(CC#N)n[nH]1,nt,6%,nt,nt,nt,nt
CSc1cccc(C(=O)Nc2nc(-c3nc4ccccc4s3)cs2)c1,nt,-27%,nt,nt,nt,nt
S=C(NCc1ccccc1)Nc1ccncc1,-11%,-36%,?,14µM*,-6%,10µM*
O=C(OCCOc1ccccc1Cl)c1ccccc1Sc1ccc(C(F)(F)F)cc1[N+](=O)[O-],nt,-45%,nt,nt,nt,nt
CCN(Cc1ccc(Cl)s1)C(=O)Cn1nnc(-c2cccc(C(F)(F)F)c2)n1,nt,44%,nt,nt,nt,nt
COc1ccc(CN(C)CC(=O)Nc2ccccc2C(F)(F)F)cc1,-27%,-14%,?,2%,?,?
COc1ccc(-c2cnn3c(N)c(S(=O)(=O)c4ccccc4)cnc23)cc1,2.8µM*,3%,?,5.6µM*,-14%,?
COC(=O)C1=CN(c2ccc(C(C)(C)C)cc2)C(N)=C(C#N)C1c1cccc2ccccc12 (stereo not drawn),nt,?,13µM*,nt,nt,15µM*
c1ccc(CN2CCC(Nc3nc(-c4cccnc4)nc4ccccc34)CC2)cc1,-26%,?,13µM*,-2%,3%,18µM*
O=C(Nc1ccccn1)Nc1cccs1,22%,-13%,-19%,10µM*,?,-31%
SMILES,RORg inh,ALOX12 inh,DT40 TDP1 no CPT,Gal4-VP16 FLuc,ELG1 repair inh,DT40 TDP1 CPT
COCCNc1nc(NCCN2CCNC2=O)c2sc(-c3ccccc3)cc2n1,nt,?,21µM*,nt,nt,26µM*
Cc1ccc(NC(=S)NC(=O)C2CCC2)cc1C,2.2µM*,?,-5%,2.8µM*,?,?
CCOc1cc(/C=C2/NC(=O)NC2=O)ccc1OCc1ccc(Cl)cc1Cl,nt,-26%,nt,nt,nt,nt
CCOc1ccc2ncc(S(=O)(=O)c3ccc(C)cc3)c(N3CCC4(CC3)OCCO4)c2c1,?,11%,23µM*,-1%,18µM*,?
COc1cc(CCC(=O)N(CC#N)C2CC2)cc(OC)c1,nt,-6%,nt,nt,nt,nt
Clc1ccccc1OCCCCn1ccnc1,4%[0.365 µM],17%,?,nt,-2%,?
Cc1ccc(NC(=O)Cn2c(=O)n(Cc3ccc4c(c3)OCO4)c(=O)c3ccc(C(=O)NC4CCCCC4)cc32)c(C)c1,nt,-10%,?,nt,nt,2.1µM*
CCCOc1ccc(C(C)=O)cc1CSCCC#N,16%,1%,?,-13%,4%,?
CC(=O)Nc1ccn(C2COC(COC(=O)c3ccccc3)O2)c(=O)n1 (stereo not drawn),nt,nt,1.5µM*,nt,nt,0.84µM*
O=C(Cc1cccs1)N1CCC2(CC1)CC(N(Cc1ccc(F)cc1)C1CC1)CCO2 (stereo not drawn),nt,8%,nt,nt,nt,nt
COC(=O)c1ccc(Oc2c(C(F)(F)F)oc3c(CN4CCN(C)CC4)c(O)ccc3c2=O)cc1,17%,13%,-17%,-7%,?,-3%
CC(=O)c1cccc(N/C=C\C(=O)c2ccc(C)cc2)c1,2.2µM*,-13%,?,8.9µM*,?,-17%
O=C(CCN1CCC(c2ccccc2)C1)c1ccc2ccccc2c1 (stereo not drawn),nt,16µM*,nt,nt,nt,nt
CC(C)NC(=O)CN1C(=O)c2ccccc2S1(=O)=O,1%,-2%,?,-9%,6%,8%
COC(=O)c1ccc(/C=C/C(=O)c2ccccc2)o1,nt,-63%,nt,nt,nt,nt
COC(=O)c1cccc(C(=O)NC2CCCN(CCCc3ccccc3)C2)c1 (stereo not drawn),nt,-1%,nt,nt,nt,nt
COc1ccc(NC(=O)c2c(-c3ccccc3)c(-c3ccccc3)nn(C)c2=O)c(OC)c1,nt,0%,?,nt,nt,16µM*
Cc1ccccc1N(CC(=O)NC1CCCCC1)C(=O)CCC(=O)Nc1nccs1,32%,-6%,-19%,2%,-15%,3%
CCCCCc1ccc(-c2cn(CCCOCc3ccccc3)nn2)cc1,-10%,8%,22µM*,-8%,-7%,?
COc1ccc(CNC(=O)C2CCN(C(=O)c3ccc(-n4ccc5ccccc54)s3)CC2)cc1,nt,-10%,13µM*,nt,nt,10µM*
Cc1cc(C(=O)Nc2nc3ccc(S(C)(=O)=O)cc3s2)c(C)o1,1.1µM*,?,-26%,?,?,?
COC(=O)CN1C(=O)[C@@H]2C[C@@H](O)CN2C2(CN(Cc3ccccn3)C2)C1=O,nt,93%[176 µM],nt,nt,nt,nt
COC(=O)C(c1ccccc1)N(Cc1cccc(CN(C(C(=O)OC)c2ccccc2)S(C)(=O)=O)c1)S(C)(=O)=O (stereo not drawn),-1%,2%,16µM*,-5%,-14%,?
O=C1Nc2ccc(Br)cc2/C1=N\N=C\C1=C(N2CCOCC2)C(=C/c2ccccc2)/CC1,nt,?,10µM*,nt,nt,?
